Test results as given in PubChem BioAssay AID434926 (Sanford-Burnham Center for Chemical Genomics, 2010).
This is one part of the list. Unmarked numbers belong to inactive results. Active and inactive are the calls of the source.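 How the source made its calls: active means at least twofold enzyme activation in any of six single-dose repeats, which the averaged readout prints as negative percent; inactive means the rest.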

These molecules were tested against Intestinal-type alkaline phosphatase (Homo sapiens) (UniProt P09923) (assay: human IAP activators, confirmation, biochemical, luminescence, single concentration, uHTS hits (AID 434926)). Conditions: purified IAP, CDP-Star luminescence, 30 min; at 8.3 µM; hits give low values.
Sequence of Intestinal-type alkaline phosphatase (Homo sapiens) (P09923 whole entry, looked up): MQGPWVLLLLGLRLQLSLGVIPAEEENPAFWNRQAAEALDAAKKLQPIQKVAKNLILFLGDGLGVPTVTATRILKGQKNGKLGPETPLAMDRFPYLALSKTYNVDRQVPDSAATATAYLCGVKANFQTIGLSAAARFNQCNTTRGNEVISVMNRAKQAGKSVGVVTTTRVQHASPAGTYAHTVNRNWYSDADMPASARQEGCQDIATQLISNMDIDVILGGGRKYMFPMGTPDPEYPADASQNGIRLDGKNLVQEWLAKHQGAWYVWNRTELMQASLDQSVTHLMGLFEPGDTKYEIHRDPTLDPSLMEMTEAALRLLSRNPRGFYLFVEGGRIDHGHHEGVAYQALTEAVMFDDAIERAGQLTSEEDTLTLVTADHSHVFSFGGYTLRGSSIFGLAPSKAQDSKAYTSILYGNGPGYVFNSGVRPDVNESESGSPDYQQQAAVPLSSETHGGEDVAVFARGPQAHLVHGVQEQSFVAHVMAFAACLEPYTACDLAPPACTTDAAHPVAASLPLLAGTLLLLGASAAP

SMILES	activation (%Activity, negative = activation)
COc1ccc2c(c1OC)C(=O)N(c1ncn[nH]1)C2	12.6%
O=c1c(/C=N/O)coc2ccc(Cl)cc12	-11.6%
CCOC(=O)c1cn[nH]c1NC(=S)Nc1ccccc1	-69.2%
COc1cccc(/C=N/NC(=O)c2[nH]nc3c2CCc2ccccc2-3)c1O	13.9%
Cc1cc(C)cc(NC(=O)NC2CCN(CC(=O)Nc3cccc(Cl)c3C)CC2)c1	1.71%
CCC(C(=O)Nc1ccc(C(C)C)cc1)c1ccccc1 (centres undefined)	-30.6%
CC(=O)c1ccc(NC(=O)C2CCCN2S(=O)(=O)c2cccs2)cc1 (centres undefined)	-85.1% (active)
COc1c(O)cc2oc(-c3ccc(O)c(O)c3)cc(=O)c2c1O	-36.9%
COc1cccc(/C=N\NC(=O)C2=NNC(=O)C2C)c1O (centres undefined)	34.8%
COCCSc1nnc(NC(=O)CCS(=O)(=O)Cc2ccccc2)s1	-46.9%
OCCCN1c2ccccc2Nc2nnc(-c3ccccc3)cc21	-25.8%
COc1ccc(C2=Nc3cc(C)ccc3OC2)cc1	58.3%
N#C/C(=C\c1ccc(O)c(O)c1)C(=O)NCc1ccccc1	-0.121%
Cn1c(=O)c2sccc2n(Cc2ccc(Br)cc2)c1=O	6.79%
CCOc1ccc(NC(=O)CSc2nncn2C)cc1	-83.5% (active)
O=C(Nc1cccc(-c2cccc(Cl)c2)c1)C1CCN(C2CCC2)CC1	-7.84%
CCC(C)C(=O)Nc1ccccc1N1CCN(c2ccc(F)cc2)CC1 (centres undefined)	13.6%
Cc1cc(C(=O)NC2CC(C)(C)Cc3c2cnn3-c2ccccc2)n[nH]1 (centres undefined)	62.1%
Cc1c(C=O)c2ccccn2c1C(=O)c1ccncc1	5.63%
CC(C)(C)OC(=O)NCCCCCNC(=O)c1[nH]cnc1C(=O)Nc1nccs1	-6.96%
O=C(NNC(=S)Nc1ccccc1)c1cccc(S(=O)(=O)N2CCOCC2)c1	-70.7%
O=C(NCCN1CCOCC1)[C@H](Cc1ccccc1)N1C(=O)c2ccccc2C1=O	-5.42%
CCN1/C(=C\c2ccc3ccccc3[n+]2CC)Sc2cc(C)ccc21	32.7%
COc1ccc(CN2CCC(n3nccc3NC(=O)CCCc3ccccc3)CC2)cc1C	-127% (active)
